Unmarked numbers belong to inactive results. Records with an inconclusive call do not appear. The source made the active and inactive calls. Unless noted, the call rests on the fitted dose curve; in most records, active means well fitted curve in the direction sought with a large enough effect in the repeat runs; inconclusive means weak or mixed curves; inactive means no such curve, though single readings can be large; an effect the other way counts as inactive or inconclusive.

The nature of test [1]: qHTS assay to identify small molecule agonists of the sonic hedgehog signaling (Shh) pathway (AID 1259368; calls by dose curve;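 further: NIH/3T3-derived 3T3Gli1-Luc cells carrying a stable Gli1-driven firefly luciferase reporter; series mostly up to about 92 µM; nearly all actives have a fitted effect of over 15% in size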). In outline: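 A Gli1 transcriptional response element controlled firefly luciferase in 3T3Gli1-Luc cells. Compounds and a positive control were added 4 hr after plating, and cells were incubated a further 24 hr at 37 C before luminescence detection.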
A short description of test [2]: qHTS assay to identify small molecule antagonists of the sonic hedgehog signaling (Shh) pathway (AID 1259369; calls by dose curve; further: nearly all actives have a fitted effect of over 45% in size). In outline:
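For antagonist detection, the reporter line received test compounds together with conditioned medium, incubated 24hr at 37 C, 5% CO2, then luminescence was recorded following 30min room-temperature luciferase reagent incubation.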

A short description of test [3]: qHTS assay to identify small molecule agonists of the androgen receptor (AR) signaling pathway in the presence of an antagonist - cell viability counter screen (AID 1259379).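 Further: MDA-kb2 human breast cancer cells carrying an MMTV luciferase reporter; series mostly up to about 92 µM; nearly all actives have a fitted effect of over 25% in size.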 In outline:
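Seed MDA-kb2 at 3,000 cells/well; incubate 5 hr, 37C, 0% CO2. Add nilutamide to 3.0uM final, then pin compounds at 15 concentrations. Incubate 16 hr. Add CellTiter-Fluor at 15 hr, read fluorescence after 1 hr.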

Test [4] concerns the target Androgen receptor (Homo sapiens) (UniProt P10275). The test is described as follows: qHTS assay to identify small molecule agonists of the androgen receptor (AR) signaling pathway in the presence of an antagonist (AID 1259381; calls by dose curve; further: nearly all actives have a fitted effect of over 15% in size). A digest of the protocol: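 Test compounds at 15 concentrations were incubated for 16hr with MDA-kb2 reporter cells in presence of 3.0uM nilutamide (final). Signal: ONE-Glo luciferase luminescence.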

Test [5] in a line: qHTS assay to identify small molecule antagonists of the estrogen receptor beta (ER-beta) signaling pathway - cell viability counter screen (AID 1259382). Further: series mostly up to about 92 µM; nearly all actives have a fitted effect of over 55% in size. In outline: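 In this multiplexed counter screen, cells were seeded at 2,000 per well in medium with 2% charcoal-stripped FBS and incubated 6 hr before compound and 1nM final E2 were added. Sixteen hours later, ATP-based luminescence reported viability.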

Test [6] concerns the target Estrogen receptor (Homo sapiens) (UniProt P03372). The test is described as follows: qHTS assay to identify small molecule agonists of the estrogen receptor alpha (ER-alpha) signaling pathway in the presence of an antagonist (AID 1259383; calls by dose curve; further: nearly all actives have a fitted effect of over 15% in size; further: potency means the concentration at half of the fitted maximal effect; on activation: top concentration of the series differs between compounds). A digest of the protocol: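 Stably transfected VM7Luc4E2 reporter cells, kept 5 days in charcoal-stripped serum, received ICI-182,780 at 10.0nM final before compound addition. Following 22hr incubation at 37C and 5% CO2, luciferase signal was read by luminescence.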

Test [7] is described as follows: qHTS assay to identify small molecule agonists or antagonists of the thyroid stimulating hormone receptor (TSHR) signaling pathway - wild type cell line counter screen (AID 1259384; calls by dose curve). In outline: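 Wild-type HEK293 cells were plated 18 h at 37 C/5% CO2, pin-dosed with compound plus Ro20-1724 medium, held 30 min at room temperature, then given cAMP-d2 and anti-cAMP-cryptate; fluorescence was read after 1 h. Fifteen concentrations, triplicate.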

For test [8], the target named is Thyrotropin receptor (Homo sapiens) (UniProt P16473). The test is described as follows: qHTS assay to identify small molecule antagonists of the thyroid stimulating hormone receptor (TSHR) signaling pathway (AID 1259385; calls by dose curve; further: nearly all actives have a fitted effect of over 20% in size). In outline:
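TSHR-HEK293 cells were plated and held 18 h at 37C/5% CO2, then given compound plus Ro20-1724 and stimulated with TSH at 1.5 ng/mL final. After 30 min at room temperature, cAMP was detected with cAMP-d2/anti-cAMP-cryptate (1 h) by fluorescence.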

Test [9] is described as follows: qHTS assay to identify small molecule agonists of the estrogen receptor alpha (ER-alpha) signaling pathway in the presence of an antagonist - cell viability counter screen (AID 1259386).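 Further: series mostly up to about 92 µM; cells exposed to compounds for 22 h at 37 °C before the viability read; nearly all actives have a fitted effect of over 30% in size.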 A digest of the protocol:
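Viability counter screen using VM7Luc4E2 (full-length ER-alpha, four ERE-luciferase). The cells were treated with compounds alongside ICI-182,780 10.0nM for 22hr, and live-cell protease fluorescence was quantified with CellTiter-Fluor.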

In test [10] the target is Progesterone receptor (Homo sapiens) (UniProt P06401). The test is described as follows: qHTS assay to identify small molecule agonists of the progesterone receptor (PR) signaling pathway (AID 1346784; calls by dose curve; further: nearly all actives have a fitted effect of over 30% in size; further: potency means the concentration at half of the fitted maximal effect). In outline:
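HEK 293T PR-UAS-bla reporter cells, 2% charcoal-stripped FBS; 6 hr settle at 37C/5% CO2, compound (DMSO) 16 hr, LiveBLAzer B/G FRET substrate 2 hr RT, fluorescence intensity read.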

The nature of test [11]: qHTS assay to identify small molecule antagonists of the TGF-beta/Smad signaling pathway - cell viability counter screen (AID 1346824). Further: nearly all actives have a fitted effect of over 50% in size. A digest of the protocol:
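SBE-bla HEK 293T cells were plated overnight at 37 C, then given compounds in DMSO plus TGF-beta1 (added as 0.25 ng/mL solution) for 5 hr. After the bla read, CellTiter-Glo was added to the same wells and luminescence read after 30 min at room temperature.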

Test [12] can be described thus: qHTS assay to identify small molecule agonists of the TGF-beta/Smad signaling pathway - cell viability counter screen (AID 1346829). Further: top concentration of the series differs between compounds; nearly all actives have a fitted effect of over 45% in size. A digest of the protocol: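 Compound-treated SBE-bla HEK 293T cells (5 hr, 37 C) were assessed for viability with CellTiter-Glo in parallel with the reporter read.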
Test [13] in a line: qHTS assay to identify small molecule agonists of the TGF-beta/Smad signaling pathway (AID 1346859; active means well fitted activation curve with a large enough effect in the signal ratio in the repeat runs, not every such curve was filed as active; the % refers to the signal ratio; further: series mostly up to about 77 µM). In outline:
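Read-out: fluorescence at 460 and 530 nm (405 nm excitation) after a 2 hr room-temperature incubation with beta-lactamase FRET substrate. SBE-bla HEK 293T cells had been treated with test compounds for 5 hr at 37 C.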

Test [14] concerns the target Thyrotropin-releasing hormone receptor (Homo sapiens) (UniProt P34981). The test is described as follows: qHTS assay to identify small molecule antagonists of the thyrotropin-releasing hormone receptor (TRHR) signaling pathway (AID 1346877; active means well fitted inhibition curve with a large enough effect in the repeat runs, not every such curve was filed as active; further: series mostly up to about 51 µM). A digest of the protocol: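 Following an 18 h incubation at 37 °C and a 2 h calcium dye load, TRHR-HEK293 cells were exposed to compound (5 min, room temperature) and challenged with TRH, 1 nM final.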

Test [15] can be described thus: qHTS assay to identify small molecule agonists of the estrogen receptor beta (ER-beta) signaling pathway - cell viability counter screen (AID 1259380). Further: nearly all actives have a fitted effect of over 30% in size. Further: potency means the concentration at half of the fitted maximal effect. A digest of the protocol:
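CellTiter-Glo read, 30 min RT, same wells as bla assay; cells ER-beta-UAS-bla HEK293T; 16 hr compound, 37C; medium 2% charcoal-stripped FBS.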

Test [16] addresses Progesterone receptor (Homo sapiens) (UniProt P06401). Description: qHTS assay to identify small molecule antagonists of the progesterone receptor (PR) signaling pathway (AID 1346795; active means well fitted inhibition curve with a large enough effect in the signal ratio in the repeat runs, not every such curve was filed as active; the % refers to the signal ratio; further: potency means the concentration at half of the fitted maximal effect). A digest of the protocol: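 Beta-lactamase reporter, HEK293T PR-UAS-bla line; 2% charcoal-stripped FBS; 6 hr pre-incubation, 37C/5% CO2. Compound + R5020 1 nM final, 16 hr. LiveBLAzer B/G FRET substrate, 2 hr RT; fluorescence intensity read.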

Test [17] in a line: qHTS assay to identify small molecule antagonists of the progesterone receptor (PR) signaling pathway - cell viability counter screen (AID 1346798). Further: nearly all actives have a fitted effect of over 50% in size. Further: potency means the concentration at half of the fitted maximal effect. On activity change, negative = cytotoxicity: series mostly up to about 92 µM. A digest of the protocol:
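Luminescence readout (CellTiter-Glo, 30 min, RT) of viability in PR-UAS-bla HEK293T cells exposed to compound and R5020 agonist for 16 hr at 37C, 5% CO2; run in the same wells as the beta-lactamase reporter read.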

Test [18] in a line: qHTS assay to identify small molecule agonists of the progesterone receptor (PR) signaling pathway - cell viability counter screen (AID 1346799; calls by dose curve; further: nearly all actives have a fitted effect of over 45% in size; further: potency means the concentration at half of the fitted maximal effect). In outline: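 HEK293T PR-UAS-bla, 3,000 cells/well, 2% charcoal-stripped FBS; 6 h settle, compound 16 h at 37C/5% CO2; LiveBLAzer 2 h RT, then CellTiter-Glo 30 min RT, luminescence read.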
Test [19] concerns the target Estrogen receptor beta (Homo sapiens) (UniProt Q92731). Description: qHTS assay to identify small molecule agonists of the estrogen receptor beta (ER-beta) signaling pathway (AID 1259377; active means well fitted activation curve with a large enough effect in the signal ratio in the repeat runs, not every such curve was filed as active; the % refers to the signal ratio). In outline: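 Beta-lactamase reporter readout: fluorescence of LiveBLAzer B/G FRET substrate after 2 h at room temperature, following 16 h compound treatment of ER-beta-UAS-bla HEK293T cells at 37C in 2% charcoal-stripped FBS medium.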

Test [20] shares this target. The test is described as follows: qHTS assay to identify small molecule antagonists of the estrogen receptor beta (ER-beta) signaling pathway (AID 1259378; active means well fitted inhibition curve with a large enough effect in the signal ratio in the repeat runs, not every such curve was filed as active; the % refers to the signal ratio; further: potency means the concentration at half of the fitted maximal effect). A digest of the protocol: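 ER-beta-UAS-bla HEK293T (GripTite) cells in 2% charcoal-stripped FBS medium were preincubated 6 hr at 37C, dosed with compound, then stimulated with 1 nM E2 (final) for 16 hr; beta-lactamase reporter read by B/G FRET fluorescence after 2 hr substrate loading.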
On the % scale 0 is the no-effect control and ±100 the full control effect.

Sequence of Estrogen receptor (Homo sapiens) (P03372 whole entry, looked up): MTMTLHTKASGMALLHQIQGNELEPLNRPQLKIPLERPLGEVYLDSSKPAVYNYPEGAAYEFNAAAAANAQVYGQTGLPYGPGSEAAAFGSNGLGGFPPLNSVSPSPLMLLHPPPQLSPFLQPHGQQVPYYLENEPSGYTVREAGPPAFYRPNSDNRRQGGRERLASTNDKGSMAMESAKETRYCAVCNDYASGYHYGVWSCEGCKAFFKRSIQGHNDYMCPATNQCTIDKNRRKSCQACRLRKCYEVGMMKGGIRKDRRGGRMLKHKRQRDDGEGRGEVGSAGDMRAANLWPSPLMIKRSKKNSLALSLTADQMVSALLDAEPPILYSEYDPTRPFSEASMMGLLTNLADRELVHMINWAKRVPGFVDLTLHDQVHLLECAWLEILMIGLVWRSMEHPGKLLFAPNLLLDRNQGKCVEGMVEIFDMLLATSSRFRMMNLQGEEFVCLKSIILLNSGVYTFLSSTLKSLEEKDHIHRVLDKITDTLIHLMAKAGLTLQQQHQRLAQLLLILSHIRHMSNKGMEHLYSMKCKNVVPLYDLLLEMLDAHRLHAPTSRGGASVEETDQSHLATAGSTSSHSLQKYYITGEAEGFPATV
Sequence of Thyrotropin-releasing hormone receptor (Homo sapiens) (P34981 whole entry, looked up): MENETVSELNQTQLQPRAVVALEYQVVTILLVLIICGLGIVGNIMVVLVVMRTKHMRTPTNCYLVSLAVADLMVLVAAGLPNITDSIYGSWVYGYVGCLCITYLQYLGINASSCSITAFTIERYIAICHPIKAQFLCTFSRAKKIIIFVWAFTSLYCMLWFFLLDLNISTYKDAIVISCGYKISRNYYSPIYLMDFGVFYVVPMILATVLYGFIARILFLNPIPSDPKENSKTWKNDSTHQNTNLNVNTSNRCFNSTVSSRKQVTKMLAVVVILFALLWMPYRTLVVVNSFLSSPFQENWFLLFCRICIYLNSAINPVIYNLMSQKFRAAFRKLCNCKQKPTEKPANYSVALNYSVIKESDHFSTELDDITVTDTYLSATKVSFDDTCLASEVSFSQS
Sequence of Progesterone receptor (Homo sapiens) (P06401 whole entry, looked up): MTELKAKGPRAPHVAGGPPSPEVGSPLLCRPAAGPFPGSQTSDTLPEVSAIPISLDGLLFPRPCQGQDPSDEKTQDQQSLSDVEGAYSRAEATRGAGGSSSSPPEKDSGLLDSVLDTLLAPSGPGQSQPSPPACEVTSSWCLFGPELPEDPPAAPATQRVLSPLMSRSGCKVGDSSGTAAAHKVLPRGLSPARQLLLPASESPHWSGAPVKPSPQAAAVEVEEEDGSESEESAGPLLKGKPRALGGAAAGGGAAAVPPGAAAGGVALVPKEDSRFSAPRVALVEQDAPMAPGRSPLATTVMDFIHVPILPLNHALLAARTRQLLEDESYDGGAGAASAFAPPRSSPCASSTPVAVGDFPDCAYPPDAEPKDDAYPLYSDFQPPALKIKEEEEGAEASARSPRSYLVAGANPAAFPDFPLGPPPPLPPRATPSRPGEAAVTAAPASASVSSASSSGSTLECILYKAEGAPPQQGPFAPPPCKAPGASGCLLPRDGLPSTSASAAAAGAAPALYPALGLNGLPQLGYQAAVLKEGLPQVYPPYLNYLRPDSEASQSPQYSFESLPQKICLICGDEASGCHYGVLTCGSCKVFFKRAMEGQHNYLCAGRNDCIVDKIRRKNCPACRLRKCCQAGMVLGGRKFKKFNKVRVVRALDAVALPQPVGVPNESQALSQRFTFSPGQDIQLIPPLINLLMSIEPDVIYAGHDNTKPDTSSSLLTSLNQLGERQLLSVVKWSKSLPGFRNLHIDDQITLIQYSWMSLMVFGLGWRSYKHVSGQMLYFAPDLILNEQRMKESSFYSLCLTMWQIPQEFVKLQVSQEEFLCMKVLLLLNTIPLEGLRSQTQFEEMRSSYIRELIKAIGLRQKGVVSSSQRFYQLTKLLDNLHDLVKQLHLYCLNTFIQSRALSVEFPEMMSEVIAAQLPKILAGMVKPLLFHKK
Sequence of Estrogen receptor beta (Homo sapiens) (Q92731 whole entry, looked up): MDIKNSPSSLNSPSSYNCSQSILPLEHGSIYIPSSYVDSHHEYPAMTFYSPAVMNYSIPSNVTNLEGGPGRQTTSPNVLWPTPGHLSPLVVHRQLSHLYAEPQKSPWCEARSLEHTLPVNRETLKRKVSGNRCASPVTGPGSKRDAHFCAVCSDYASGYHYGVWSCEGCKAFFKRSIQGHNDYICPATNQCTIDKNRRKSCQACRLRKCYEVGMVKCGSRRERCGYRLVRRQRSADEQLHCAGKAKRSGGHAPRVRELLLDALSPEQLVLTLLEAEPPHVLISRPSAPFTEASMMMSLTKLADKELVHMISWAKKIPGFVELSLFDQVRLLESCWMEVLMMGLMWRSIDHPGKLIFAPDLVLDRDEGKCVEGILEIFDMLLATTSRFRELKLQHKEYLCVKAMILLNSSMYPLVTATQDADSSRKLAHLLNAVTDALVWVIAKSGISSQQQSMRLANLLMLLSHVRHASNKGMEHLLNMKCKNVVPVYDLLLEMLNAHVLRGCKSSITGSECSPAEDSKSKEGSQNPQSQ
Sequence of Thyrotropin receptor (Homo sapiens) (P16473 whole entry, looked up): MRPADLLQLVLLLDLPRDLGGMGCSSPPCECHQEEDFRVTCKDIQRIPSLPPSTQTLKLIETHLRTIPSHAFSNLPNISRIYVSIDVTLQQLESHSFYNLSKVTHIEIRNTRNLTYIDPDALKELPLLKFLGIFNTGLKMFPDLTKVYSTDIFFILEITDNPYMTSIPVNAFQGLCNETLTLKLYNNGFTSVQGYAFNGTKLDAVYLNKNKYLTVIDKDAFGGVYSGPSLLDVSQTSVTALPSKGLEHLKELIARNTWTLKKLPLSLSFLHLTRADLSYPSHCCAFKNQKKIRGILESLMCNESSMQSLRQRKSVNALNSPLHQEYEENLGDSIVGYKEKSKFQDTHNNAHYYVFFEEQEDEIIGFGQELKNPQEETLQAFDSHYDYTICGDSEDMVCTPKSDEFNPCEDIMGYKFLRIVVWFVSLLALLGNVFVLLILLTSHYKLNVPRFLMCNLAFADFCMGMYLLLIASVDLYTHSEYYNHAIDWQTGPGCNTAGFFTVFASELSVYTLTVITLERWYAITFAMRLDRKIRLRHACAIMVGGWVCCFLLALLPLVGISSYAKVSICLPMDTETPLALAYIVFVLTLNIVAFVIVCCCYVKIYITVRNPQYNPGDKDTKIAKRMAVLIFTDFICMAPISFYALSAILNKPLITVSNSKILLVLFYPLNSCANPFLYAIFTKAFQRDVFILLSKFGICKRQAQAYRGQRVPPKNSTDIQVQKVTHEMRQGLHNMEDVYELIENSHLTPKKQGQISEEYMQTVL
Sequence of Androgen receptor (Homo sapiens) (P10275 whole entry, looked up): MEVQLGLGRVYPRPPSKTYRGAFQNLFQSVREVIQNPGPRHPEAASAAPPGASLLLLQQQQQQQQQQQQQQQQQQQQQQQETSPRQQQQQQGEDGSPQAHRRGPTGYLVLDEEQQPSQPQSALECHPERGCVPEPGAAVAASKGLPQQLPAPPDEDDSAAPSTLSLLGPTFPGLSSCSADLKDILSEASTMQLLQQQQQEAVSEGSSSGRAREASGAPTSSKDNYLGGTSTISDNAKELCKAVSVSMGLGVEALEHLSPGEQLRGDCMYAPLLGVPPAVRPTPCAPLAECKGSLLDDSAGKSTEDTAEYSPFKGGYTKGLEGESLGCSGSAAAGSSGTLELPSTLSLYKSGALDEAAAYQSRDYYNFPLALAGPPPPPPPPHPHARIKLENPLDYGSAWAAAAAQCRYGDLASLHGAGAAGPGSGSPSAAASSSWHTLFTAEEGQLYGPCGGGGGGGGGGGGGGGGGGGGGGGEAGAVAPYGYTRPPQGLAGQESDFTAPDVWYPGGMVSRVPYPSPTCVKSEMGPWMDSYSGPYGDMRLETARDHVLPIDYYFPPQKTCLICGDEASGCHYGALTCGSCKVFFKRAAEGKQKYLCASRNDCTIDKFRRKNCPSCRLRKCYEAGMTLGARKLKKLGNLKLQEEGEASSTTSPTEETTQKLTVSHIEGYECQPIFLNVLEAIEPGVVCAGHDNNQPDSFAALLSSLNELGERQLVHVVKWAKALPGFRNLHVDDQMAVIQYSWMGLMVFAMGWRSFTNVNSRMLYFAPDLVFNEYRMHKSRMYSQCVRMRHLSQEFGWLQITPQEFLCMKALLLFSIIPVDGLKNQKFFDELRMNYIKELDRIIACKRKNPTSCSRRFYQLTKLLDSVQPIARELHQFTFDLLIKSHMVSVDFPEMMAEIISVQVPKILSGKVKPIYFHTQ

On to `CCCCCN(CCCCC)C(=O)C(CCC(=O)O)NC(=O)c1ccc(Cl)c(Cl)c1` (centres undefined), for which the Potency result in test [1], in test [2], in [3], in [4], in test [5] and in [6] was “inactive” in each case. For the same molecule, the Potency entry in test [8] and in test [10] was “inactive” throughout. Further, the result in test [7], in test [9], in test [11], in test [12], in test [13] and in test [14] was inactive.

Consider `C=CCSCC1Nc2cc(Cl)c(S(N)(=O)=O)cc2S(=O)(=O)N1` (centres undefined), for which the Potency entry in [1], in test [2], in [3], in test [15], in [5] and in [8] was “inactive” in each case. Besides, the Potency result in test [10], in test [16] and in test [17] was “inactive” throughout. Moreover, the result in test [9], in test [11], in test [12], in test [13] and in test [14] was inactive.

With `C#CC(O)CCCCC` (centres undefined), the Potency entry in test [1], in [2], in test [3], in test [15], in test [8] and in [16] was “inactive” in each case. Besides, in test [18], the Potency entry is “inactive”. Moreover, the call in [7], in test [9], in [12] and in test [13] was inactive. Also, in test [10], the Potency was 27.5 µM (active).

With `O=[N+]([O-])c1ccc(CCO)cc1`, the Potency result in [1], in [3], in test [15], in [5], in [6] and in [8] was “inactive” throughout. The Potency entry in test [10], in test [16], in [17] and in test [18] was “inactive” each time. Besides, the result in [9], in test [11], in [12], in [13] and in test [14] was inactive.

Consider `OCCCCCCO`, for which the Potency entry in [1] and in [2] was “inactive” each time. Moreover, the figures for the Potency in test [15], in test [17] and in test [18] were 55.1 µM (active), 61.9 µM (active) and 19.6 µM (active), respectively. Moreover, the result in test [9], in [11], in [13] and in test [14] was inactive.

Regarding `Nc1ccn(C2CO[C@H](CO)O2)c(=O)n1` (some centres undefined), the Potency entry in [1], in test [20], in test [3], in test [15], in [5] and in [6] was “inactive” throughout. The Potency result in test [8], in test [10], in test [16], in [17] and in test [18] was “inactive” each time. For the same molecule, the call in test [19], in test [7], in test [9], in test [11], in test [12] and in test [13] was inactive.

On to `CCn1cc(C(=O)O)c(=O)c2cc(F)c(N3CCN(C)CC3)cc21`, for which the activity change in test [1] is -0.335% [at 18.9 µM, hits give high values]. For the same molecule, the activity change, negative = cytotoxicity in test [3] was 3.8% [at 19 µM]; in test [15], 5.67% [at 19 µM]; in [5], 0.879% [at 19 µM]; in test [9], 0.853% [at 19 µM]; in test [17] it was 0.0653% [at 18.9 µM]; in test [18] it was -1.41% [at 19 µM]. The activity change, negative = cytotoxicity in test [12] was -2.92% [at 15.8 µM]. The activation in test [6] is 1.75% [at 19 µM]; in [10] it was -0.0581% [at 19 µM]; in test [13], 0.23% [at 15.8 µM]. Also, the activity change, negative = inhibition in [8] is 0.775% [at 19 µM]. Further, in test [14], the activity, negative = inhibition is 2.2% [at 10.5 µM].

For the molecule `C(=C(c1ccccc1)c1ccccc1)c1ccccc1`, the Potency result in test [1], in test [3], in [5] and in [17] was “inactive” each time. Further, the molecule was called inactive in test [19], in test [9], in test [11], in test [12], in test [13] and in test [14]. Moreover, the Potency is 1.54 µM (active) in test [20], 17.2 µM (active) in test [6] and 12.2 µM (active) in test [16].

For the molecule `Oc1ccc2c(c1)OC[C@@H](N1CCC(O)(c3ccc(F)cc3)CC1)[C@H]2O`, the result in [19], in [7], in test [9], in test [11], in test [12] and in test [13] was inactive. In addition, in [14], the result was inactive. Moreover, the Potency result in [20], in test [3], in test [15], in test [5], in [8] and in test [10] was “inactive” in each case. Also, the Potency result in [17] and in test [18] was “inactive” in each case. In addition, the Potency in test [6] is 0.668 µM (active); in test [16], 10.6 µM (active).

Take `[O-][N+](=Nc1ccccc1)c1ccccc1`: the Potency entry in [2], in test [20], in [15], in [5], in test [6] and in test [10] was “inactive” throughout. For the same molecule, the Potency entry in [16], in test [17] and in [18] was “inactive” in each case. For the same molecule, the molecule was classed as inactive in test [19], in [9], in test [11], in [12], in [13] and in test [14].

(Values after PubChem BioAssay (Tox21).)
